# Source: article PMC4336329 (PLoS ONE, 2015)
# The whole screen tested about 310,000 compounds, of which about 14,000 (4.5%) showed an effect of 50% or more. Effects have a minus sign here. The sample as a whole holds a higher share of strong results than the screen did.
# Molecular target: human ether-à-go-go-related gene (hERG) potassium channel (human, UniProt Q12809)
# Assay: primary screen, population patch clamp on CHO cells stably expressing hERG; higher = less effect of the substance
# 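Further: peak tail current of the secondary pulse compared with the same well before compound.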
# Chain of human ether-à-go-go-related gene (hERG) potassium channel (Q12809 whole entry, looked up): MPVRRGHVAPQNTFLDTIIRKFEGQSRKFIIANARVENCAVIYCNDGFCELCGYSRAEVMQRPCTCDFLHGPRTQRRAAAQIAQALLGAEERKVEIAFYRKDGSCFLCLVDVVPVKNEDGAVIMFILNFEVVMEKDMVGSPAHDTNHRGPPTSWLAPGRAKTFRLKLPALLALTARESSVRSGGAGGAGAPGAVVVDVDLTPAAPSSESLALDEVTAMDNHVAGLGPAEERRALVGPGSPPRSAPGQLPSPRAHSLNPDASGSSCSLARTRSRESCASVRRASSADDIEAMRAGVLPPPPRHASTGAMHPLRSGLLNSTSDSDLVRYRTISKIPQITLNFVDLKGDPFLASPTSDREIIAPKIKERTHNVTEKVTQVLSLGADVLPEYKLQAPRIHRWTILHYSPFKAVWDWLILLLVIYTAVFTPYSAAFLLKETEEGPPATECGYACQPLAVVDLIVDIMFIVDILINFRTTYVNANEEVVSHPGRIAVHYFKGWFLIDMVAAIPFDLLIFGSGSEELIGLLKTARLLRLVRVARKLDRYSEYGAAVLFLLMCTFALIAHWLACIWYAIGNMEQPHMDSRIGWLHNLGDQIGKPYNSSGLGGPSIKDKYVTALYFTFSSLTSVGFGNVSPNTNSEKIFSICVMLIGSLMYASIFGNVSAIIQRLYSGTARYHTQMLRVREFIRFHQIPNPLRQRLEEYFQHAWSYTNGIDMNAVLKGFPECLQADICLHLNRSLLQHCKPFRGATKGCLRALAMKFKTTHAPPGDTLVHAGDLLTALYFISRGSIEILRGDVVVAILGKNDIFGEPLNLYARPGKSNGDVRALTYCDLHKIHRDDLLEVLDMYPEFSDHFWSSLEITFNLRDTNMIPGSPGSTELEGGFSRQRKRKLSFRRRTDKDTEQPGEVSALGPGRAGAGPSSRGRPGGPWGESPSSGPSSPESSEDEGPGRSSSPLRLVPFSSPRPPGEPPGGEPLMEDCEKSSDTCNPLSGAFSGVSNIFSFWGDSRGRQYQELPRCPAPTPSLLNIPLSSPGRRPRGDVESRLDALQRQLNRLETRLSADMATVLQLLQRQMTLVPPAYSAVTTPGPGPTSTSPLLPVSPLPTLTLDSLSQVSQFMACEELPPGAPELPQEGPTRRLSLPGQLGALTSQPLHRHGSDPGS
row,SMILES,"hERG current change (%, negative = inhibition) at 10uM"
1,C=CCNc1nc(N2CCOCC2)c(C#N)c2c1CN(C)CC2,-14.1%
2,CCN(CC)S(=O)(=O)c1cc(C(=O)O)ccc1Cl,11%
3,CC1(C)C2CC=C(/C=N/NC(=O)c3ccccc3Br)C1C2 (stereo not shown),-2.58%
4,O=C(CCN1C(=O)c2ccccc2C1=O)N1CCN(Cc2ccc(Cl)cc2Cl)CC1,-53.4%
5,CCOC(=O)C1(CCOC)CCN(Cc2ccc(C3CCCCO3)s2)CC1 (stereo not shown),-21.4%
6,O=C(Nc1ccc(S(=O)(=O)N2CCOCC2)cc1)c1ccco1,-20.3%
7,CC(C)(OC(=O)NC(=O)C(F)(F)F)C(C)(C)OC(=O)NC(=O)C(F)(F)F,31.4%
8,CC(C)(C)NS(=O)(=O)c1ccc(CCC(=O)NCc2ccco2)cc1,2.7%
9,CCOC(=O)c1sc2nc(N3CCCC3)c3c(c2c1N)CC(C)(C)OC3,10.4%
10,Cc1ccc(OCC(=O)NNC(=S)NC(=O)C2CC2)c(C)c1,23.2%
11,CCCCC(=O)NC(c1ccccc1Cl)c1ccc2cccnc2c1O (stereo not shown),15.2%
12,CC(C)CN(C(=O)Cn1c(C(F)(F)F)nc2ccccc21)C1CCS(=O)(=O)C1 (stereo not shown),-9.53%
13,CCOc1ccccc1NC(=O)Cn1c(=O)n(-c2ccccc2)c(=O)c2oc3ccccc3c21,-16.4%
14,CCc1ccccc1NC(=O)C1CCCN(c2ncnc3onc(-c4ccc(F)cc4)c23)C1 (stereo not shown),11.2%
15,CCOC(=O)C1CCCN(CC(O)COc2ccccc2C(C)=O)C1.Cl (stereo not shown),-46.2%
16,CN1CCC(NC(=O)Nc2cccc(C(F)(F)F)c2)CC1,-0.705%
17,Cl.O=C(CN1C2=NCCCN2c2ccccc21)c1ccc(Cl)cc1Cl,-79.6%
18,CCOc1ccccc1NC(=O)N1CCC(n2nnc3cc(C)ccc32)CC1,-53.9%
19,O=C(/C=C/c1ccc([N+](=O)[O-])cc1)N1CCN(S(=O)(=O)c2ccccc2)CC1,-34.1%
20,CCc1ccc(C(=O)NNc2ccc(S(N)(=O)=O)cc2)cc1,9.05%
21,Cc1occc1-c1nnc(SCC(=O)N2CCCCC2)o1,-8.31%
22,O=C(c1ccccc1-c1nc2ccccc2[nH]1)N1CCOCC1,-5.47%

row,SMILES,"hERG current change (%, negative = inhibition) at 10uM"
1,CCOC(=O)C1CCN(CC(=O)c2c(C)[nH]c3cc(C)ccc23)CC1,-60.5%
2,Cn1nccc1C(=O)N1CCOCC1,5.59%
3,CCN1CCN(CC(O)COC(c2ccccc2)c2ccccc2)CC1 (stereo not shown),-17.1%
4,CCCCNC(=O)c1sc2ncnc(N3CCc4ccccc4C3)c2c1C,-50.5%
5,CC(C)c1ccc(S(=O)(=O)N2CCN(C(C)C(=O)N3CCCC3)CC2)cc1 (stereo not shown),-11.8%
6,CCN(CC)C(=O)CN1CCC(n2c(C)nc3cc(C(F)(F)F)ccc32)CC1,-32.8%
7,O=C(Cc1cccs1)N/N=C\c1ccc(O)cc1,14.5%
8,Cc1ccc(S(=O)(=O)N2CCN(C(=O)c3ccco3)CC2)cc1,1.15%
9,OCCOCCNc1ncnc2c1cnn2-c1ccccc1,9.79%
10,CC(C)n1nnc2ccccc2c1=O,10%
11,CCC(=O)Nc1nc(CC(=O)Nc2ccccc2)cs1,18.2%
12,O=C(c1cc([N+](=O)[O-])ccc1Cl)N1CCN(c2ccccc2)CC1,-6.43%
13,CCc1nnc(NC(=O)c2sc3nc4cc(C)ccc4cc3c2N)s1,13%
14,Fc1ccc(N2CN(Cc3cccnc3)CNC2=S)cc1,10.7%
15,CCC1CCCCN1CCCNC(=O)CC1Oc2ccc(C)cc2NC1=O (stereo not shown),-7.95%
16,N#Cc1nc(COc2ccccc2)oc1NCCN1CCOCC1,-11.3%
17,O=C(c1ccc(Sc2ccc(F)cc2)c([N+](=O)[O-])c1)N1CCOCC1,-18.5%
18,CN(C)CCN(C(=O)c1ccc(Br)s1)c1nc2cc3c(cc2s1)OCCO3.Cl,-4.91%
19,O=C(c1ccco1)N1CCN=C1SCc1cccc(F)c1,-6.98%
20,CN1CCN(S(=O)(=O)c2cccc(C(=O)N(C)C(c3ccccc3)c3ccccc3)c2)CC1,-4.72%
21,CCn1c(SCC(=O)NC2CCCC2)nnc1-c1cccnc1,5.55%
22,COc1ccc(-c2cc(CCCC(=O)NCCc3ccc(OC)cc3OC)no2)cc1,5.37%

row,SMILES,"hERG current change (%, negative = inhibition) at 10uM"
1,CC1=C(C(=O)Nc2cc(C(=O)NCCC(C)C)ccc2C)SCCO1,-52.4%
2,Cn1c(=O)c2c(nc(CN3CCN(C(=O)c4ccco4)CC3)n2CC(N)=O)n(C)c1=O,24.4%
3,CN1CCN(c2nc(-c3ccc(Cl)s3)cs2)CC1,-3.91%
4,c1ccc(CCCN2CCN(c3ccccn3)CC2)cc1,-51.7%
5,Cc1ccc(-c2cc(-c3ccccc3)no2)c(O)c1,17.4%
6,CN1CCN(c2nnc(-c3cccs3)c3ccccc23)CC1,-53.9%
7,CN(C(=S)NC(=O)c1ccccc1)c1c(N)n(Cc2ccccc2)c(=O)[nH]c1=O,0.51%
8,O=C(CNC(=O)c1ccc(Br)cc1)OCC(=O)c1ccccc1,10.2%
9,COc1ccc(S(=O)(=O)CCC(=O)N(C)c2ccc(OC)cc2OC)cc1,-12.8%
10,CCN1CCN(c2cc(C)c3cc(NC(=O)c4cccs4)ccc3n2)CC1,-55.1%
11,COc1ccc(OCC(=O)N2CCN(S(=O)(=O)c3ccc(Cl)s3)CC2)cc1,-0.573%
12,CNC(=S)N/N=C/C1=CCC2CC1C2(C)C (stereo not shown),-3.84%
13,Cc1cc(C)c2c(N)c(C(=O)c3cccc(Cl)c3)sc2n1,1.67%
14,CCN1C(N(C)C)=NC[C@@H]1Cc1ccccc1,-1.57%
15,COC(=O)CN1C(=O)[C@H]2[C@@H](c3ccc(C)o3)N3C(=O)CN(CCO)C(=O)[C@@]3(C)[C@H]2C1=O,-2.13%
16,CCCCNS(=O)(=O)c1ccc(NC(=O)C2CCCO2)cc1 (stereo not shown),-8.88%
17,COc1ccc(C(CCNCc2ccc(OC(C)C)cc2)C(C)C)cc1 (stereo not shown),-39%
18,Cc1cc(C)nc(N2CCC(C(=O)NCc3ccco3)CC2)n1,-1.73%
19,CCCN(CC(=O)Nc1ccc(Cl)cc1Cl)C(=O)/C=C/c1cccc([N+](=O)[O-])c1,-15.6%
20,N#CC1=C(Nc2ccccc2)SC=C(c2ccc(F)cc2)N=C1N1CCOCC1,-10.8%
21,CN(C)CCCNc1oc(-c2ccccc2Cl)nc1S(=O)(=O)c1ccc(F)cc1,-59.9%
22,CC1CCCCN1CCCNC(=O)c1ccc2nc(N3CCCCC3)sc2c1 (stereo not shown),-22.8%

row,SMILES,"hERG current change (%, negative = inhibition) at 10uM"
1,Cc1cc2oc(=O)cc(CN3CCCCC3C)c2cc1Cl (stereo not shown),-0.834%
2,CCn1c(C)nc2cc(C(=O)N/N=C/c3ccccc3C)ccc21,-12.8%
3,COc1ccccc1NC(=O)CN1CCN(CC(=O)Nc2ccc(F)cc2)CC1,-79.2%
4,O=C(O)c1ccc(Nc2nc3c(s2)CCCC3)cc1,-81.3%
5,Cc1ccc(OCC(=O)NNC(=O)CSc2ncnc3sc(C)c(C)c23)cc1,39.6%
6,COc1cccc(C(=O)NCCS(=O)(=O)NCc2cccnc2)c1,8.66%
7,O=c1[nH]c2cc3c(cc2cc1CN(CCCO)C(=S)NCc1ccco1)OCO3,12%
8,Cn1c(=O)c2c(nc(CN3CCN(Cc4ccccc4)CC3)n2Cc2cccc(Cl)c2)n(C)c1=O,-59.2%
9,Cc1cccc(OC(C)C(=O)N2CCCN(C)CC2)c1C (stereo not shown),1.75%
10,CC(=O)Nc1ccc(S(=O)(=O)N2CCSC2c2ccc(C)cc2)cc1 (stereo not shown),2.9%
11,O=C(CN1C2CCCC1CC(NC(=O)C1CCCCC1)C2)Nc1ccccc1 (stereo not shown),-27%
12,COc1ccc(N2CCN(C(=O)CNC(=O)Cc3ccc(Cl)cc3)CC2)cc1,-8.38%
13,CNS(=O)(=O)c1ccc(OC)c(-c2nnc3c4ccccc4c(C)nn23)c1.Cl,7.8%
14,Oc1ccccc1C1=Nc2ccccc2N=C(c2ccco2)C1,-12.7%
15,O=C(NCCc1c[nH]c2ccccc12)/C(=C\c1cccnc1)NC(=O)c1cccs1,-17%
16,O=[N+]([O-])c1ccccc1NC1CCN(Cc2ccccc2)CC1,-64.4%
17,O=C(O)CSc1sc(=S)sc1SCC(=O)O,13.7%
18,CN1CCN(CCCNC(=O)c2ccc(CSCc3cccc(Cl)c3)o2)CC1,-40.2%
19,CC(C)(C)CNC(CO)C12CC3CC(CC(C3)C1)C2.Cl (stereo not shown),-4.3%
20,CN1CCN(S(=O)(=O)c2ccc(NC(=O)c3ccccc3Cl)cc2)CC1,8.9%
21,CCCNC(=O)N(CCOC)CC1CCCN(C2Cc3ccccc3C2)C1 (stereo not shown),-47.8%
22,Cl.O=C(CCCN1CCOC(c2ccccc2)C1)c1ccc(F)cc1 (stereo not shown),-60.7%
